Assay results reported in ChEMBL document CHEMBL3988442, “University of Dundee, Small-Polar-MMV Screening Library” (2021).

target: T1, Aspartate--tRNA(Asp/Asn) ligase (Mycobacterium tuberculosis (strain ATCC 25618 / H37Rv)) (UniProt P9WFW3); experiment: Assay for Asp RNA synthetase-1 from Mycobacterium tuberculosis; assay type: functional; design: scale not given: in the data most compounds retested in dose-response had high values; details: 30 µM
T1 sequence (whole entry): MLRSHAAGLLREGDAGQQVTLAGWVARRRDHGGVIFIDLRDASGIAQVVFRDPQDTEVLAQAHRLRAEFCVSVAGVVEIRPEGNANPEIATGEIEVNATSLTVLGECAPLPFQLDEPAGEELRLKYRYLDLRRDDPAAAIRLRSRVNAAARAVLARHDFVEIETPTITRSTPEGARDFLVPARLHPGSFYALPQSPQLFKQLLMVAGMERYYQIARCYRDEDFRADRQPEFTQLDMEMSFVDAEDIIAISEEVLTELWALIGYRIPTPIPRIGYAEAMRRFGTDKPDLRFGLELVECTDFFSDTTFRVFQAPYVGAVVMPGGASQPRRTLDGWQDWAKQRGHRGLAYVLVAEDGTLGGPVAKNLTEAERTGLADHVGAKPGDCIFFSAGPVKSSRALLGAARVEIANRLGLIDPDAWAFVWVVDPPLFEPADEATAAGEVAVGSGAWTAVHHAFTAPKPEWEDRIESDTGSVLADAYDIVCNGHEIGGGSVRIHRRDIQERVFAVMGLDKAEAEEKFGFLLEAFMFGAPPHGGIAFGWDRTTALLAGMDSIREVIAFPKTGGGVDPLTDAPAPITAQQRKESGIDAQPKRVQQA

Structure (SMILES) | Percent Effect
Cn1cc(CNCCOc2ccc(F)c(F)c2)c(-c2cccnc2)n1 | 7.32%
CCN(CC1CCCO1)C(=O)Nc1cc(C(=O)OC)ccc1F (stereo not given) | -1.37%
c1nc(COCC2CC2)c2n1CCCN(CC1CC1)C2 | -0.611%
CCc1nnc2n1CCN(C(=O)c1ccc3[nH]cnc3c1)C2 | -2.2%
N#Cc1ccccc1N1CCCN(C(=O)CCn2cccn2)CC1 | -10.7%
O=C(c1ccc[nH]1)N1CCC2(CC1)C(=O)Nc1ccccc12 | -1.68%
Cc1ccc(C)c(-c2csc(N)c2C#N)c1 | 2.35%
N#Cc1cccc(CN2CC[C@@H]3[C@@H]2CC(=O)N3Cc2cccnc2)c1 | 4.04%
O=C(NCC(O)c1ccccc1Cl)c1cccc(-n2cnnn2)c1 (stereo not given) | 7.85%
COc1cccc2cc(CNC(C)(C)C(=O)N3CCC(O)CC3)oc12 | -1.57%
Cc1ccccc1CC1(CO)CCCN(c2ncccc2C#N)C1 (stereo not given) | 3.07%
CNc1cncc(C2CCCN2Cc2ccccc2OCC(=O)O)n1 (stereo not given) | 4.48%
Cc1cc(C)n(CC2CN(CC(=O)NC3CCCC3)CCO2)n1 (stereo not given) | 0.91%
CC(=O)N1CCCC(Cc2cncc(Br)c2)CC1 (stereo not given) | -0.223%
O=C(Nc1ccc(F)cc1)N1C[C@H]2CC[C@@H]1CN(Cc1cccnc1)C2 | 0.632%
CC(C)c1nnc2n1CCN(CCCS(=O)(=O)c1ccccc1)C2 | -5.16%
c1ccc(OC2CCCC2)c(CNC2CCc3ncnn3C2)c1 (stereo not given) | -1.83%
COc1ccc(C(=O)NCC(c2cccn2C)N2CCCC2)c(OC)c1 (stereo not given) | -4.85%
CC(O)CN1CCN(C(=O)c2ccc(N(C)C)nc2)CC1 (stereo not given) | 1.24%
Cc1nn(C)c(N(C)C)c1CNC1CCc2c(F)cccc21 (stereo not given) | -3.35%
